91 compounds from PubChem BioAssay AID652010 (The Scripps Research Institute Molecular Screening Center, 2013) can be followed below.

Among all 370,000 compounds or so, about 4,100 (1.1%) were called active.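 Rule for the calls: active = inhibition above the mean over all tested compounds plus 3 SD (cut at about 3.6% in these data); inactive = the rest.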 Shown is part of a subset that was picked to be rich in actives.

The assay in a line: relief of DAX-1 repression of SF-1 activity – cell-based, luminescence, SF-1 (NR5A1), full-length DAX-1, primary screen (AID 652010).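 Note: 0% = DAX-1 cells with DMSO and 100% = cells lacking DAX-1 with DMSO; higher inhibition means more luminescence from relief of DAX-1 repression.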 The note with it: HEK293T StAR-luciferase reporter, SF-1/DAX-1 repression relief; at 6.8 µM; active compounds read high.
For the compound `Cc1c(NC(=O)C(=O)N/N=C/c2cccs2)c(=O)n(-c2ccccc2)n1C`, the inhibition (commonly the drop in the measured response relative to a control, in per cent) was 0.14% (inactive). On to `CCOC(=O)C1CCCN(C(=O)c2cc(-c3cccs3)oc2C)CC1` (stereo unspecified), for which the inhibition is -0.69% (inactive). `O=C(O)CC(Cc1ccccc1)C(=O)Nc1ccc([N+](=O)[O-])cc1` (stereo unspecified): the inhibition is -0.05% (inactive). The same measure for `Cc1ccc(NC(=O)c2cnc(SCC(=O)NCC3CCCO3)n(C)c2=O)cc1` (stereo unspecified): 3.81% (active); for `O=C(N/N=C/c1sc(N2CCCCC2)nc1-c1cccs1)c1cccnc1`: -1.84% (inactive). Then `Cc1ccc(C(=O)N2CCN(C3CCCCC3)CC2)s1`, with 0.45% (inactive); and `COc1ccc(-c2cn3ccsc3n2)cc1`, with 4.57% (active); and `COc1ccc(-c2ccc(CN3C(C(C)C)C(=O)N(Cc4cn(CC5CCCCC5)nn4)CCS3(=O)=O)cc2)cn1` (stereo unspecified), with -0.19% (inactive).

Take `Cc1ccc(C(=O)Nc2ccn(C)n2)cc1`: the inhibition is 4.06% (active). Regarding `O=C(NCCCCCCCCCNC(=O)C(F)(F)F)C(F)(F)F`, the inhibition is 0.58% (inactive). Then `O=C(O)c1ccc(N/N=C/c2cn(-c3ccccc3)nc2-c2cccs2)cc1`, with 6.23% (active). The same measure for `CC(C)(C)c1ccc(/C=C/C(=O)NCCCn2ccnc2)cc1`: 0.37% (inactive); for `C=CCN1C(=O)[C@H](CC(=O)NCCCN2CCCC2=O)[C@@]2(C(=O)OCC)CCCC=C12`: 0.2% (inactive); for `COc1ccc(-c2csc(-c3cccs3)n2)cc1OC`: 7.97% (active). The same measure for `CC(C)C(C)NC(=O)COc1ncnc2ccccc12` (stereo unspecified): -0.45% (inactive).

On to `O=C(O)c1ccc2c(=O)n3c(nc2c1)/C(=C/c1ccc(OC(F)F)cc1OC(F)F)CC3`, for which the inhibition was 0.3% (inactive).

Turning to `O=C(NCCc1ccc(F)cc1)c1n[nH]c2ccccc12`, the inhibition is 1.23% (inactive).

For the compound `O=S1(=O)c2ccc(Br)cc2OC[C@H](Cc2ccccc2)N1Cc1cn(Cc2ccccc2)nn1`, the inhibition is 0.43% (inactive). Then `COC(=O)C1=C(C(=O)OC)C2C=C(C(C)C)C1C(=O)C2(C)O` (stereo unspecified), with 2.32% (inactive). Then `COc1cc(Cl)ccc1OCc1cc(C(=O)N2CC[C@@H]3CCCC[C@H]3C2)no1`, with 3.53% (inactive); and `COc1cc(C=C(OC(C)=O)c2ccc3c(c2)OCO3)cc(OC)c1OC`, with -1.67% (inactive); and `COc1ccc(OCc2cc(C(=O)N3CCCC3)no2)c2ccccc12`, with 6.04% (active). Consider `COC(=O)[C@]12C[C@H](CC(=O)NCc3ccccc3)C(=O)N(CCC3=CCCCC3)C1=C[C@H](C(C)(C)C)O[C@@H]2C`, for which the inhibition was -0.82% (inactive). Turning to `CCOc1ccc(NC(=O)C2CCCN(C(=O)Nc3ccccc3)C2)cc1` (stereo unspecified), the inhibition is -0.8% (inactive). As for `CCN(C(=O)CSc1cccc[n+]1[O-])c1ccccc1`, the inhibition was -1.71% (inactive). Then `CCc1ccc(NC(=O)N2CCc3ccccc3C2)cc1`, with 6% (active); and `CC(=O)Nc1cccc(C(=O)OCC(=O)NCc2cc(C)c(O)c(C)c2)c1`, with 2.37% (inactive). Then `COc1ccc(C(=O)OCCN2CCN(C3CN(Cc4cn(Cc5ccccc5F)nn4)S(=O)(=O)C3)CC2)cc1OC` (stereo unspecified), with -2.65% (inactive); and `COc1ccc(-n2c(SCC(=O)Nc3ccccc3-c3ccccc3)nnc2-c2cccnc2)cc1`, with -1.84% (inactive); and `O=C(NCCc1ccccn1)c1nc(Cn2cc([N+](=O)[O-])cn2)no1`, with 0.2% (inactive). The same measure for `NNc1cccc(C=Cc2ccccc2)cc1=O`: 4.11% (active); for `COc1ccc(C2C(C(C)=O)=C(O)C(=O)N2c2nccs2)cc1` (stereo unspecified): 0.43% (inactive); for `CCc1ccccc1NC(=O)CSc1nnc(-c2cccs2)o1`: -1.18% (inactive). With `COc1ccc(Cn2cc(CN3[C@@H](CC(C)C)COc4cc(Br)ccc4S3(=O)=O)nn2)cc1`, the inhibition was 0.86% (inactive). On to `CCOC(=O)[C@]12CCCC3=C1N(CCC3)C(=O)[C@@H](CC(=O)N1CCSCC1)C2`, for which the inhibition is 0.52% (inactive). As to `CC1CCCN(CC(O)COc2ccc3c(c2)OCO3)C1` (stereo unspecified), the inhibition was 0.13% (inactive).

`CSCCC(NC(=O)c1ccco1)C(=O)NCCc1ccc(F)cc1` (stereo unspecified): the inhibition was 0.47% (inactive).

Consider `Cc1cc(C)cc(NC(=O)NC2CCCCCCC2)c1`, for which the inhibition was 3.33% (inactive). Then `Cc1cc(C)cc(NC(=O)N2CCC(N(C)CCC(C)C)CC2)c1`, with 1.03% (inactive); and `COc1cc(C2CC(=O)Oc3cc(OC)c(OC)c(OC)c32)cc(OC)c1OC` (stereo unspecified), with 0.24% (inactive). On to `CCCCC[C@H](C)N1C[C@@H](COCc2ccccc2)Oc2cc(N3CC[C@@H](N(C)C)C3)ccc2S1(=O)=O`, for which the inhibition is 0.28% (inactive). The same measure for `O=C1c2ccccc2C(c2nc3ccccc3[nH]2)N1c1ccccc1` (stereo unspecified): -1.53% (inactive); for `Cc1ccc(C(=O)N/N=C/c2sc(=O)n(Cc3cccc(C(=O)O)c3)c2Cl)cc1`: -0.16% (inactive). Then `CC(=O)c1nn(-c2ccc(C)cc2)cc1C(=O)c1cccc(Br)c1`, with -0.24% (inactive); and `Cc1cc(C)nc(Nc2n[nH]c(-c3ccccc3N)n2)n1`, with 4.12% (active).

With `CN(C)[C@H]1CCN(c2cccc3c2S(=O)(=O)N2CC[C@H](C2)O3)C1`, the inhibition is 0.33% (inactive).

In the case of `Cc1cccc(C(=O)N2CCN(S(=O)(=O)N3CCCCC3)CC2)c1`, the inhibition was 1.49% (inactive). Then `OC(c1ccccc1)c1nc(-c2cnc3ccccc3c2)cs1` (stereo unspecified), with 9.07% (active); and `O=C(c1ccc(Cl)c(S(=O)(=O)N2CCCCC2)c1)N1CCCCCC1`, with -3.11% (inactive); and `CC(CNC(=O)c1ccc(N)cc1)NC(=O)c1ccc(N)cc1` (stereo unspecified), with 0.06% (inactive). Turning to `Cc1ccc(N/C=C/C(=O)c2ccccc2)cc1C`, the inhibition is 5.15% (active). The same measure for `COC(=O)[C@]12C[C@H](CC(=O)NCCc3ccccc3OC)C(=O)N(Cc3ccccc3)C1=C[C@H](C(C)C)O[C@@H]2C1CC1`: 0.15% (inactive); for `C=CCN(C)CC#Cc1ccccc1`: 1.58% (inactive).

In the case of `CSc1ccc(C=Nn2c(-c3ccc(F)cc3)n[nH]c2=S)cc1`, the inhibition is -1.55% (inactive).

With `Cc1ccc(-c2nnc(SCC(=O)Nc3ccc(Oc4ccccc4)cc3)n2Cc2ccco2)cc1`, the inhibition was -2.13% (inactive).

On to `O=c1c2c(nc3n1CCCCC3)sc1c(O)cccc12`, for which the inhibition was 4.81% (active). `COc1cccc(CNC(=O)[C@H]2CCCN2C(=O)[C@H]2CCCN2C(=O)C2CCCCC2)c1`: the inhibition is -1.49% (inactive).

For `COc1cccc(NC(=O)COc2cccnc2[N+](=O)[O-])c1`, the inhibition is 1.83% (inactive). Then `COc1cccc(/C=C/C(=O)Nc2ccc3c(c2)OCCO3)c1`, with 5.36% (active). Then `CC(C)(C)OC(=O)NCCc1ccccc1/C=C/S(=O)(=O)NCc1ccc(F)cc1`, with -2.47% (inactive).

As to `O=CN1CCN(C(=O)c2ccc(Br)o2)CC1`, the inhibition is -0.07% (inactive). In the case of `O=C(CSc1nnc(-c2ccccc2)n1Cc1ccco1)Nc1ccccc1-c1ccccc1`, the inhibition is -1.32% (inactive). Then `COc1ccc(C2Nc3ccccc3C(=O)N2c2ccc(Cl)cc2)cc1Cn1cc([N+](=O)[O-])cn1` (stereo unspecified), with 3.84% (active).

Take `COc1ccc(-c2cn3ccc(C)cc3n2)cc1`: the inhibition is 5.29% (active). Then `COc1ccc(/C=C/C(=O)OCC(=O)NC2CCCCCC2)cc1OC`, with 2.29% (inactive); and `CC(CCN1CCC(C(O)(c2ccccc2)c2ccccc2)CC1)Oc1ccc(C(F)(F)F)cc1` (stereo unspecified), with -0.91% (inactive). In the case of `CCOc1cc(/C=N/NC(=O)c2ccc(CSc3nncn3C)cc2)ccc1OCC(=O)N1CCOCC1`, the inhibition is 0.55% (inactive). The same measure for `Nc1[nH]c(/C=C2/CCCCC2n2[nH]c(=O)n(-c3ccccc3)c2=O)c(Cc2ccccc2)[n+]1Cc1ccccc1` (stereo unspecified): -0.55% (inactive). With `CC[C@@H](CCC(=O)N(c1ccccc1)c1ccccc1)C1CC1`, the inhibition was -1.2% (inactive).

For `COc1ccc(C(CNC(=O)c2cccc(NS(=O)(=O)c3ccc(C)c(F)c3)c2)N2CCCC2)cc1` (stereo unspecified), the inhibition was 2.54% (inactive). The same measure for `CCOC(=O)c1csc(NC(=O)C2CCCN(S(=O)(=O)c3ccc(Cl)s3)C2)n1` (stereo unspecified): -2.18% (inactive). Take `COc1cc(OC)c(C(=O)NNC(=O)c2ccc(NS(=O)(=O)c3cccs3)cc2)cc1OC`: the inhibition is 4.51% (active). Then `CCOC(=O)N1CCN(C(=O)C[C@H]2C[C@@]3(C(=O)OC)C(=C[C@H](C4CCCC4)O[C@@H]3C)N(Cc3ccccc3)C2=O)CC1`, with -0.29% (inactive); and `C=C(C)C#CC(Cc1ccccc1)NCC1CC1` (stereo unspecified), with -0.89% (inactive). Then `O=C(O)Cn1c(Cc2ccccc2)nc2ccccc21`, with 0.13% (inactive). The same measure for `CC(C)(C)c1ccc(/C=C/C(=O)Nc2ncccn2)cc1`: 3.9% (active). As to `C[C@H](C(=O)N(C)c1ccccc1)[C@@H](O)c1ccc(Cl)cc1`, the inhibition is -0.7% (inactive). Then `O=C(CC1C(=O)NCCN1Cc1ccc(-c2ccccc2)cc1)NCC1CCOCC1` (stereo unspecified), with -0.29% (inactive); and `Cc1nc(N)sc1N=Nc1c(C)n(C)n(-c2ccccc2)c1=O`, with 0.04% (inactive); and `O=c1c2c(nc3cc(-c4cccc(Cl)c4)[nH]n13)CCCC2`, with 13.9% (active). Then `Nc1nc2c(ncn2[C@@H]2O[C@H](CNS(=O)(=O)N3CCc4ccccc4C3)[C@@H](O)[C@H]2O)c(=O)[nH]1`, with -0.84% (inactive); and `O=c1[nH]c(-c2ccccc2)cn1C1CCN(Cc2ccc(-c3nc4ccc(F)cc4nc3-c3ccccc3)cc2)CC1`, with -0.54% (inactive). For the compound `C=CCN1[C@@H](Cc2ccccc2)COc2cccc(N3CCSCC3)c2S1(=O)=O`, the inhibition is 0.68% (inactive). Then `CC(=O)O[C@@]1(C(C)=O)CCC2[C@H]3C=C(C)C4=CC(=O)CC[C@@]4(C)C3CC[C@]21C` (stereo partly specified), with -0.75% (inactive); and `COC(=O)c1cc(NC(=O)c2cc(C(C)(C)C)nn2Cc2cccc(C)c2)ccc1N1CCOCC1`, with -0.35% (inactive); and `Nn1c(SCC(=O)Nc2ccc(S(N)(=O)=O)cc2)nnc1-c1n[nH]c2c1CCC2`, with 0.11% (inactive). On to `COc1ccc([N+](=O)[O-])cc1C1NN=C(c2cccc3ccccc23)S1` (stereo unspecified), for which the inhibition was 0.7% (inactive). The same measure for `CCCCCCCCNS(=O)(=O)/C=C/c1cc(C)ccc1CNC(=O)OC(C)(C)C`: -1.91% (inactive); for `Cc1cc(OCCCC(=O)NCCN2C(=O)S/C(=C\c3cccnc3)C2=O)ccc1Cl`: -0.22% (inactive). Then `CCOc1ccc(N(CC(=O)Nc2c(C)n(C)n(-c3ccccc3)c2=O)S(=O)(=O)c2ccc(Cl)s2)cc1`, with -1.26% (inactive); and `Cc1nc(-c2ccc(NC(=O)c3cccs3)cc2)cs1`, with 3.66% (active).
